Values joined by “and” are separate entries in the source; they are usually repeats but may differ in a detail not shown here. Identical values can stand only once. The source holds several records for some structures; these can differ, active in one and inactive in another. Active and inactive are the calls of the source. Rule for the calls: active = hit-call score of the fitted dose curve at least 0.9, where 1 is the maximum; inactive = score below 0.9.
What was measured:
Settings in all cases: mRNA level, 48 h; actives raise or lower the signal
[1] = read-out: MicroRNA 122 (MIR122), gene 406906; assay: LTEA_HepaRG_MIR122: Life Technologies and Expression Analysis (LTEA) Assay for MicroRNA 122 (MIR122) using HepaRG (AID 2283516); note: the transcript read is the microRNA miR-122
Procedure, shortened: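 Human liver HepaRG cultures receive test chemicals for 48 h at eight half-log concentrations from 100 uM. Expression is quantified by qRT-PCR with ACTB/GAPDH/POLR2A normalization and fitted bidirectionally against 0.5% DMSO.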

[2] = read-out: matrix metalloproteinase-10 (MMP10), MMP10 (gene 4319); assay: LTEA_HepaRG_MMP10: Life Technologies and Expression Analysis (LTEA) Assay for matrix metalloproteinase-10 (MMP10) using HepaRG (AID 2283517)
Procedure, shortened: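 In differentiated HepaRG cultures kept in 0.5% DMSO, test chemicals act for 48 h over an eight-point range with a top dose of 100 uM. Expression is then quantified by TaqMan RT-PCR against ACTB, GAPDH and POLR2A.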

MYC, MYC (gene 4609) = assay: LTEA_HepaRG_MYC: Life Technologies and Expression Analysis (LTEA) Assay for MYC using HepaRG (AID 2283518)
Procedure, shortened: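 Differentiated HepaRG cells exposed 48 h in serum-free induction medium to 8 concentrations (top 100 uM, half-log steps; 0.5% DMSO), duplicate. MYC mRNA measured by Fluidigm qRT-PCR, normalized to ACTB, GAPDH, POLR2A; bidirectional fit versus DMSO.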

[3] = read-out: matrix metalloproteinase-3 (MMP3), MMP3 (gene 4314); assay: LTEA_HepaRG_MMP3: Life Technologies and Expression Analysis (LTEA) Assay for matrix metalloproteinase-3 (MMP3) using HepaRG (AID 2283519)
Procedure, shortened: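 Human liver HepaRG cultures received chemicals (top concentration 100 uM, 0.5% DMSO) for 48 h in duplicate. MMP3 mRNA induction or loss was then assessed via TaqMan qRT-PCR with housekeeping-gene normalisation.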

[4] = read-out: Paternally Expressed 10 (PEG10), PEG10 (gene 23089); assay: LTEA_HepaRG_PEG10: Life Technologies and Expression Analysis (LTEA) Assay for Paternally Expressed 10 (PEG10) using HepaRG (AID 2283520);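 for AC50: PEG10 transcript by qRT-PCR normalised to ACTB GAPDH and POLR2A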
Procedure, shortened: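 Human HepaRG cultures are dosed for 48 h across an eight-point half-log series starting at 100 uM, with 0.5% DMSO as vehicle and baseline. Gain or loss of PEG10 transcript is measured by qRT-PCR and fitted in both directions.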

[5] = read-out: Nuclear factor NF-kappa-B p105 subunit (Homo sapiens) (UniProt P19838); assay: LTEA_HepaRG_NFKB1: Life Technologies and Expression Analysis (LTEA) Assay for Nuclear Factor Kappa B Subunit 1 (NFKB1) using HepaRG (AID 2283521);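 for outcome: TaqMan qRT-PCR transcript normalised to ACTB GAPDH and POLR2A housekeeping genes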
Procedure, shortened: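 Differentiated human HepaRG cells were exposed for 48 h in serum-free induction medium to eight concentrations (top 100 uM, half-log steps, 0.5% DMSO), in duplicate. NFKB1 mRNA was measured by TaqMan qRT-PCR, normalized to ACTB/GAPDH/POLR2A, and fitted bidirectionally against DMSO.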

[6] = read-out: Protein phosphatase 2A (PPP2R4), PTPA (gene 5524); assay: LTEA_HepaRG_PPP2R4: Life Technologies and Expression Analysis (LTEA) Assay for Protein phosphatase 2A (PPP2R4) using HepaRG (AID 2283522)
Procedure, shortened: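 Cells were plated, cultured 48 h, switched to serum-free induction medium, then dosed for 48 h (8 points, max 100 uM, 0.5% DMSO). RNA was isolated and PPP2R4 expression measured by TaqMan qRT-PCR.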

[7] = read-out: Phosphatase and tensin (PTEN), PTEN (gene 5728); assay: LTEA_HepaRG_PTEN: Life Technologies and Expression Analysis (LTEA) Assay for Phosphatase and tensin (PTEN) using HepaRG (AID 2283523)
Procedure, shortened: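 Expression of PTEN is quantified in the human liver line HepaRG following two days of dosing (top concentration 100 uM, half-log dilutions, 0.5% DMSO). Values derive from bidirectional curve fitting relative to DMSO controls.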

[8] = read-out: solute carrier (SLC22A1), SLC22A1 (gene 6580); assay: LTEA_HepaRG_SLC22A1: Life Technologies and Expression Analysis (LTEA) Assay for solute carrier (SLC22A1) using HepaRG (AID 2283524)
Procedure, shortened: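 Transcript induction or suppression of SLC22A1 in human HepaRG cultures is scored after 48 h chemical treatment, with DMSO (0.5%) as baseline for bidirectional fitting. Concentrations span eight half-log points topping at 100 uM.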

[9] = read-out: Pyruvate Dehydrogenase Kinase 4 (PDK4), PDK4 (gene 5166); assay: LTEA_HepaRG_PDK4: Life Technologies and Expression Analysis (LTEA) Assay for Pyruvate Dehydrogenase Kinase 4 (PDK4) using HepaRG (AID 2283525)
Procedure, shortened: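 Eight-point, half-log concentration series (max 100 uM, 0.5% DMSO) applied to differentiated HepaRG cells for 48 h in duplicate. Endpoint: PDK4 mRNA induction or repression by qRT-PCR against DMSO baseline.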

Chain of Nuclear factor NF-kappa-B p105 subunit (Homo sapiens) (P19838 whole entry, looked up): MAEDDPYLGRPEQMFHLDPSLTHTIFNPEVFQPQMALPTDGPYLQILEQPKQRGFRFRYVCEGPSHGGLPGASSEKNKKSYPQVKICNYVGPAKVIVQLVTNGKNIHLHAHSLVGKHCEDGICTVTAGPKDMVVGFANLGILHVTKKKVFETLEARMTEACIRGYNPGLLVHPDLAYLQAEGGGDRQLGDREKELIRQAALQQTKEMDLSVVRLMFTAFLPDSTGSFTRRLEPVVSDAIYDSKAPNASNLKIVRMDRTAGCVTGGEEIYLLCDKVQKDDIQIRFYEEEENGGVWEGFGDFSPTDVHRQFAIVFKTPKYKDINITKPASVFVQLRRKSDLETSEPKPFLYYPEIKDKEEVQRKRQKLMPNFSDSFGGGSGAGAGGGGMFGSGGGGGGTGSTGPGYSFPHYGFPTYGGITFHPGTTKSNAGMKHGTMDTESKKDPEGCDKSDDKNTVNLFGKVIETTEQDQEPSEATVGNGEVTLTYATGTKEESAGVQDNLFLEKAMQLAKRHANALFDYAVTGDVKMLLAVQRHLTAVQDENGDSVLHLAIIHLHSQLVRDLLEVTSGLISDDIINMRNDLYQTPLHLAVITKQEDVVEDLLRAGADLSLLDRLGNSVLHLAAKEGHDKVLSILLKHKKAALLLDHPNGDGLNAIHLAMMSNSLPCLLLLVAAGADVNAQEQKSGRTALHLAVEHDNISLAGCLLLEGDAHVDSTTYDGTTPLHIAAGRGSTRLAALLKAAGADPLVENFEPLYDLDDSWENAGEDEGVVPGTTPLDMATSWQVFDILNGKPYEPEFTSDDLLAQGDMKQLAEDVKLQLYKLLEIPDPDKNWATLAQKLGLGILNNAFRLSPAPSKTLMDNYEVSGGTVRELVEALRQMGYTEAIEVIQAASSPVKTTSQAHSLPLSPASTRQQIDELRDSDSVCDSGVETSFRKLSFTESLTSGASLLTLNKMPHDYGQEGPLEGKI

CNC(=O)ON=CC(C)(C)SC
outcome [1]: inactive | outcome [2]: inactive | outcome (MYC, MYC (gene 4609)): inactive | outcome [3]: inactive | outcome [4]: inactive | outcome [5]: inactive | outcome [6]: inactive | outcome [7]: inactive | outcome [8]: inactive | outcome [9]: inactive

O=C(Nc1ccccc1)Nc1ccnc(Cl)c1
outcome [1]: inactive | outcome [2]: inactive | outcome (MYC, MYC (gene 4609)): inactive | outcome [3]: inactive | AC50 [4]: 31.8 µM (active) | AC50 [5]: 39.2 µM (active) | AC50 [6]: 77.7 µM (active) | AC50 [7]: 75.2 µM (active) | AC50 [8]: 68 µM (active) | outcome [9]: inactive

CCCCNC(=O)n1c(NC(=O)OC)nc2ccccc21
outcome [1]: inactive | outcome [2]: inactive | outcome (MYC, MYC (gene 4609)): inactive | outcome [3]: inactive | outcome [4]: inactive | outcome [5]: inactive | outcome [6]: inactive | outcome [7]: inactive | outcome [8]: inactive | outcome [9]: inactive

CC1=C(C(=O)Nc2ccccc2)SCCO1
outcome [1]: inactive | outcome [2]: inactive | outcome (MYC, MYC (gene 4609)): inactive | outcome [3]: inactive | outcome [4]: inactive | outcome [6]: inactive | outcome [7]: inactive | AC50 [8]: 14.2 µM (active) | outcome [9]: inactive

N#Cc1nn(-c2c(Cl)cc(C(F)(F)F)cc2Cl)c(N)c1S(=O)C(F)(F)F (stereo not drawn)
AC50 [1]: 59.2 µM (active) | AC50 [2]: 30.7 µM (active) | AC50 (MYC, MYC (gene 4609)): 35.1 µM (active) | AC50 [3]: 50.2 µM (active) | AC50 [4]: 23.6 µM (active) | AC50 [6]: 11.5 µM (active) | outcome [7]: inactive | AC50 [8]: 19.6 µM (active) | AC50 [9]: 23.1 µM (active)

COP(=S)(OC)Oc1nc(Cl)c(Cl)cc1Cl
outcome [1]: inactive | outcome [2]: inactive | outcome (MYC, MYC (gene 4609)): inactive | outcome [3]: inactive | AC50 [4]: 69 µM (active) | outcome [6]: inactive | outcome [7]: inactive | outcome [8]: inactive | outcome [9]: inactive

CS/C(C)=N/OC(=O)N(C)SN(C)C(=O)O/N=C(\C)SC
outcome [1]: inactive | outcome [2]: inactive | outcome (MYC, MYC (gene 4609)): inactive | outcome [3]: inactive | outcome [4]: inactive | outcome [5]: inactive | outcome [6]: inactive | outcome [7]: inactive | outcome [8]: inactive | outcome [9]: inactive

COc1nc(NC(C)C)nc(NC(C)C)n1
outcome [1]: inactive | outcome [2]: inactive | outcome (MYC, MYC (gene 4609)): inactive | outcome [3]: inactive | outcome [4]: inactive | outcome [5]: inactive | outcome [6]: inactive | outcome [7]: inactive | outcome [8]: inactive | outcome [9]: inactive

CCCCNC(=O)OCC#CI
outcome [1]: inactive | outcome [2]: inactive | outcome (MYC, MYC (gene 4609)): inactive | outcome [3]: inactive | outcome [4]: inactive | outcome [6]: inactive | outcome [7]: inactive | outcome [8]: inactive | outcome [9]: inactive

CO/C=C(/C(=O)OC)c1ccccc1Oc1cc(Oc2ccccc2C#N)ncn1
AC50 [1]: 72 µM (active) and 83.7 µM (active) and 74.3 µM (active) | AC50 [2]: 81 µM (active) and 66.5 µM (active) and 34.6 µM (active) | AC50 (MYC, MYC (gene 4609)): 77.8 µM (active) and 90 µM (active) and 90.3 µM (active) | AC50 [3]: 83.2 µM (active) and 79.1 µM (active) and 78.9 µM (active) | AC50 [4]: 27.9 µM (active) and 26.6 µM (active) and 17.5 µM (active) | outcome [6]: inactive | outcome [7]: inactive | AC50 [8]: 78 µM (active) and 70.5 µM (active) and 68.7 µM (active) | AC50 [9]: 18.6 µM (active) | outcome [9]: inactive

COC(=O)C=C(C)OP(=O)(OC)OC
outcome [1]: inactive | outcome [2]: inactive | outcome (MYC, MYC (gene 4609)): inactive | outcome [3]: inactive | outcome [4]: inactive | outcome [6]: inactive | outcome [7]: inactive | outcome [8]: inactive | outcome [9]: inactive

OC(c1ccc(Cl)cc1)(c1cncnc1)c1ccccc1Cl (stereo not drawn)
AC50 [1]: 73.2 µM (active) | AC50 [2]: 58.9 µM (active) | AC50 (MYC, MYC (gene 4609)): 80.4 µM (active) | outcome [3]: inactive | AC50 [4]: 5.86 µM (active) | AC50 [6]: 66.4 µM (active) | outcome [7]: inactive | AC50 [8]: 81.8 µM (active) | AC50 [9]: 75.9 µM (active)

Cc1cc(Cl)ccc1OCC(=O)O
outcome [1]: inactive | outcome [2]: inactive | outcome (MYC, MYC (gene 4609)): inactive | outcome [3]: inactive | AC50 [4]: 9.94 µM (active) | outcome [6]: inactive | outcome [7]: inactive | outcome [8]: inactive | AC50 [9]: 35.5 µM (active)

Source: PubChem BioAssay (EPA / NIEHS)
